The structures appear in SMILES notation. Where “and” joins values, the source holds several entries; their conditions need not be identical. Equal entries are not always repeated. Records with an inconclusive call do not appear. A call without a number means that no potency is given here. Calls of active or inactive are those of the source. Calls follow the shape of the dose curve; as a rule, active = well fitted inhibition curve with a large enough effect; inconclusive = small, poorly fitted or top-dose-only effect; inactive = flat fitted curve, though single readings scatter.

RecQ-like DNA helicase BLM (Homo sapiens), sequence (P54132 whole entry, looked up): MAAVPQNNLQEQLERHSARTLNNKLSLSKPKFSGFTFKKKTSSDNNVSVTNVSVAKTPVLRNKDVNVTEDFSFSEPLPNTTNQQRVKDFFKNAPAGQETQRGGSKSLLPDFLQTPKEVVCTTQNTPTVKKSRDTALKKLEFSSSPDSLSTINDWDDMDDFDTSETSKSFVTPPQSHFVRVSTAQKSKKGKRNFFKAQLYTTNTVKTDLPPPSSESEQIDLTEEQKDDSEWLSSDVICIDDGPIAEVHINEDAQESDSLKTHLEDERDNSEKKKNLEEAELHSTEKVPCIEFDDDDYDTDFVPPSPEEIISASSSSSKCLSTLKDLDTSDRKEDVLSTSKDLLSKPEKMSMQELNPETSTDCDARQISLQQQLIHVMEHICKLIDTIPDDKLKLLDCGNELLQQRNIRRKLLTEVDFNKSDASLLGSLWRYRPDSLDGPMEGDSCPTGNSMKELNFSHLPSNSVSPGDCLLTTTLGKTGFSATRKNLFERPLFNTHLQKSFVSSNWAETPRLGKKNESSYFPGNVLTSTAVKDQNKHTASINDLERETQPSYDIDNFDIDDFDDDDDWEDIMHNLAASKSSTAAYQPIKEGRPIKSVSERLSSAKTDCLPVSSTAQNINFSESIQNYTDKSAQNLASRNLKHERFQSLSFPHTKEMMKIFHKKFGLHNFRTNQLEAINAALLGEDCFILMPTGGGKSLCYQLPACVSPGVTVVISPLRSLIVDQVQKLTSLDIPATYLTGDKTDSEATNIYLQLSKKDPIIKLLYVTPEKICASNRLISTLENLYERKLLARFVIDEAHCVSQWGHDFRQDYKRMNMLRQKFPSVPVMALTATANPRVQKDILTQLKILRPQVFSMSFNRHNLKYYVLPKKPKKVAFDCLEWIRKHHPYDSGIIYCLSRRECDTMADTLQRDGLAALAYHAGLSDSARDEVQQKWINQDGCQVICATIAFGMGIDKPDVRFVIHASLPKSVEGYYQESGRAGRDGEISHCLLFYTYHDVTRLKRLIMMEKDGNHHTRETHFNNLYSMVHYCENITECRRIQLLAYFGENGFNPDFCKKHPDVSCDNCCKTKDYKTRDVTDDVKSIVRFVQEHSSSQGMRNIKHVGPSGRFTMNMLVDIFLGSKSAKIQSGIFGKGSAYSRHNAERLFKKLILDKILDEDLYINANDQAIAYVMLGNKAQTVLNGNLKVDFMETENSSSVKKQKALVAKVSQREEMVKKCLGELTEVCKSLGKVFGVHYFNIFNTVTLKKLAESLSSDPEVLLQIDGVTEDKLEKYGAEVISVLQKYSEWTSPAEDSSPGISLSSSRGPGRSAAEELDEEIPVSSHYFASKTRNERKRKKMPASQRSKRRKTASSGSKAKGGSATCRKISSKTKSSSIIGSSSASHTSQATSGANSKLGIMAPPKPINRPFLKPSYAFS

The experiment addresses RecQ-like DNA helicase BLM (Homo sapiens) (UniProt P54132). The experiment in a line: qHTS for Inhibitors of Bloom's syndrome helicase (BLM): Helicase ATPase Orthogonal Confirmatory Assay for SAR. Particulars: purified BLM helicase ATPase activity assay; series mostly up to 57.1 µM. The text has this: Human RecQ DNA helicases participate in maintenance of genome stability and DNA repair. While other types of helicases have been explored as targets for drug development, members of the RecQ family have remained less well characterized. Mutations of the Bloom helicase gene have been associated with the rare human genetic disease called Bloom syndrome. […] Moreover, identified inhibitors can be used in cells and animal models to examine the consequences of inhibition on the survival of cancer cells where it has been shown that BLM plays an important role.
A fluorescence-based, biochemical assay in 1536 well format was developed to evaluate inhibition of BLM DNA unwinding activity. This assay was used to screen the MLPCN library. The resulting compounds were subjected to orthogonal and secondary biochemical assays to triage the initial hits, to classify compounds based on mode of action and to derive structure activity relationships (SARs) of candidate effectors. The data herein is the result of the Helicase ATPase orthogonal confirmatory assay. This luminescence assay employs a purified BLM enzyme and a single stranded BLM oligo substrate ([…]). For this assay increase in luminescence signal is greater than or equal to 700 RLU. Inhibition is the desired outcome for this assay.
NIH Chemical Genomics Center [NCGC]
NIH Molecular Libraries Probe Centers Network [MLPCN]
Assay Submitter (PI): Opher Gileadi, Structural Genomics Consortium, University of Oxford, UK
Three microliter of reaction buffer (25mM Tris-HCl pH 8.0, 50mM NaCl, 2mM MgCl2, 1mM DTT, and 0.01% Tween- 20, and 2nM BLM enzyme) was dispensed into a 1536-well assay plates (Greiner, solid white medium-binding) via Aurora Discovery BioRAPTR Flying Reagent Dispenser (FRD). Compounds (23nl each in columns 5-48) and control (23nl each in column 2 as dose-response) were transferred via a Kalypsys pintool equipped with a 1536-pin array. The plates were incubated for 15 min at room temperature followed by addition of 1 ul of substrates (200nM single-stranded oligonucleotide and 100uM ATP, final concentrations) to start the reaction. After 15 min., the reaction was terminated by the addition of 2.5ul of ADP-Glo Reagent I (Promega) to each well and incubation at room temperature for 30 min. Next, 5ul of ADP-Glo Reagent II (Promega) was added to each well. After 30 min at room temperature, the luminescence signal was detected using the ViewLux CCD imager. The data was normalized against no-inhibitor and no-enzyme controls and the resulting percent inhibition data were fitted to a sigmoidal dose response using a four-parameter Hill equation.
For orientation: In qHTS, concentration-response curves come from the screen itself.
On to `CCOC(=O)c1cccc(NC(=O)Nc2nnc(-c3ccncc3)s2)c1`, for which the Potency result was “inactive”. Next, `O=C(Nc1ccc(N2CCOCC2)c(F)c1)Nc1nnc(-c2ccncc2)s1`: “inactive”.

In the case of `Cc1cc(NC(=O)Nc2cccc(-c3ccncc3)n2)ccc1Br`, the Potency entry was “inactive”.

Turning to `O=C(Nc1ccc2ccccc2c1)Nc1nnc(C2CCCCC2)s1`, the Potency result was “inactive”. Turning to `O=C(Nc1ccc(Cl)c(C(F)(F)F)c1)Nc1nnc(-c2ccncc2)s1`, the Potency entry was “inactive”. For `S=C(Nc1ccc(Cl)c(Cl)c1)Nc1nnc(-c2ccncc2)o1` the value was “inactive”; for `Nc1ccc(NC(=O)Nc2nnc(-c3ccncc3)s2)cc1C(F)(F)F`, “inactive”; for `O=C(Nc1ccc(Cl)c(Cl)c1)Nc1ncc(-c2ccncc2)s1`, “inactive”.

Regarding `Cc1cc(NC(=O)Nc2nnc(-c3ccncc3)s2)ccc1F`, the Potency entry was “inactive”. Take `Cc1ccccc1-c1nnc(NC(=O)Nc2ccc3ccccc3c2)s1`: the Potency result is “inactive”.

`N#Cc1cccc(NC(=O)Nc2nnc(-c3ccncc3)s2)c1`: the Potency is 2.29 µM (active).

As to `O=C(Nc1ccc2ccccc2c1)Nc1nnc(-c2ccccc2Cl)s1`, the Potency result was “inactive”.

For `O=C(Nc1nnc(-c2ccncc2)s1)Nc1cc(C(F)(F)F)ccc1F`, the Potency entry is “inactive”. Next, `O=S(=O)(Cc1ccc(Cl)c(Cl)c1)Nc1nnc(-c2ccncc2)s1`: “inactive”; `O=C(Nc1cccc(C(=O)O)c1)Nc1nnc(-c2ccncc2)s1`: “inactive”; `CN(C(=O)Nc1ccc2ccccc2c1)c1nnc(-c2ccncc2)s1`: “inactive”. Next, `O=C(Nc1ccc2ccccc2c1)Nc1nnc(-c2ccc(Cl)cc2)s1`: “inactive”. Next, `O=C(Nc1ccc(N2CCOCC2)c(C(F)(F)F)c1)Nc1nnc(-c2ccncc2)s1`: “inactive”; `O=C(Nc1ccc2ccccc2c1)Nc1nnc(Br)s1`: “inactive”.

For the compound `S=C(Nc1ccc(Cl)c(Cl)c1)Nc1nnc(-c2ccncc2)s1`, the Potency is 2.64 µM (active).

As to `O=C(NCc1ccc(Cl)c(Cl)c1)Nc1nnc(-c2ccncc2)s1`, the Potency result is “inactive”. For `O=C(Nc1ccc2ccccc2c1)Nc1nnc(-c2ccncc2)s1`, the Potency was 3.24 µM (active). For `CN1CCN(c2nnc(NC(=O)Nc3ccc(Cl)c(Cl)c3)s2)CC1` the value was “inactive”. Next, `O=C(Nc1ccc(Cl)c(Cl)c1)Nc1cccc(-c2ccncc2)n1`: “inactive”; `N#Cc1cc(NC(=O)Nc2nnc(-c3ccncc3)s2)ccc1Br`: 0.646 µM (active).

In the case of `O=C(Nc1ccc(Cl)c(Cl)c1)Nc1nnc(-c2ccncc2)s1`, the Potency was 6.46 µM (active). For `O=C(Nc1cc(F)cc(F)c1)Nc1nnc(-c2ccncc2)s1` the value was “inactive”; for `N#Cc1cc(NC(=O)Nc2nnc(-c3ccncc3)s2)ccc1-c1cn[nH]c1`, 1.02 µM (active) and 5.13 µM (active). For `O=C(Nc1ccc(F)c(C(F)(F)F)c1)Nc1nnc(-c2ccncc2)s1`, the Potency result was “inactive”. For `O=C(Nc1nnc(-c2ccncc2)s1)Nc1ccc(Cl)cc1F` the value was “inactive”; for `Cc1cc(C)c(-c2nnc(NC(=O)Nc3ccc4ccccc4c3)s2)c(C)c1`, “inactive”. `O=C(Nc1ccc2ccccc2c1)Nc1nnc(-c2ccc(O)cc2)s1`: the Potency result was “inactive”. Turning to `c1ccc2[nH]c(Nc3nnc(-c4ccncc4)s3)nc2c1`, the Potency result was “inactive”.

Turning to `O=C(Nc1nnc(-c2ccncc2)s1)NC12CC3CC(CC(C3)C1)C2`, the Potency result was “inactive”. `O=C(Nc1ccc(F)c(C(F)(F)F)c1)Nc1nnc(C2CCCCC2)s1`: the Potency entry was “inactive”.

Consider `O=C(Nc1ccc(Cl)c(Cl)c1)Nc1nnc(NC2CCNCC2)s1`, for which the Potency result was “inactive”.

With `O=C(Nc1ccc(Br)cc1)Nc1nnc(-c2ccncc2)s1`, the Potency was 8.13 µM (active). For `O=C(Nc1ccc(-n2cncn2)c(C(F)(F)F)c1)Nc1nnc(-c2ccncc2)s1`, the Potency was 20.4 µM (active).

Regarding `Cc1cc(NC(=O)Nc2nnc(C3CCCCC3)s2)ccc1Cl`, the Potency result is “inactive”. Consider `O=C(Nc1ccc2ccccc2c1)Nc1nnc(-c2ccccc2)s1`, for which the Potency entry was “inactive”.

The record behind these values is PubChem BioAssay AID720549 (National Center for Advancing Translational Sciences (NCATS), 2013).
